According to PubChem BioAssay AID1159580 (chemical genetic matrix, 2015):
Screen size: about 5,500 compounds; about 2,000 (36%) were called active. Roughly 18% stayed inconclusive and do not appear here. No stated cut-off is given here; in the data, active means normalized growth mostly below about 0.91 (no sharp cut-off); inconclusive means no clear call, values can overlap the other calls; inactive means mostly above about 0.92. Some of the results follow.

Experiment: chemical genetic growth profiling, strain panel (AID 1159580);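 further: tested at 20 µM; growth read once vehicle control cultures reached saturation at 30 °C; 1 = growth at the plate median or of vehicle wells; lower values mean less growth of the strain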
Conditions: growth OD
[1] = S. cerevisiae deletion strains, locus YAL013W, strain DEP1, active compounds read low
[2] = S. cerevisiae deletion strains, locus YDR150W, strain NUM1, active compounds read low
[3] = S. cerevisiae deletion strains, locus YGR229C, strain SMI1, active compounds read low
[4] = S. cerevisiae deletion strains, locus YJR075W, strain HOC1, active compounds read low
[5] = S. cerevisiae deletion strains, locus YMR263W, strain SAP30, active compounds read low
[6] = S. cerevisiae deletion strains, locus YMR307W, strain GAS1, active compounds read low
[7] = S. cerevisiae deletion strains, locus YNL322C, strain KRE1, active compounds read low
[8] = S. cerevisiae deletion strains, locus YPL241C, strain CIN2, active compounds read low
[9] = S. cerevisiae deletion strains, locus YBR229C, strain ROT2, active compounds read low
[10] = S. cerevisiae deletion strains, locus YDL101C, strain DUN1, active compounds read low
[11] = S. cerevisiae deletion strains, locus YDL134C, strain PPH21, active compounds read low
[12] = S. cerevisiae deletion strains, locus YEL061C, strain CIN8, active compounds read low
[13] = S. cerevisiae deletion strains, locus YGR078C, strain PAC10, active compounds read low
[14] = S. cerevisiae deletion strains, locus YHR030C, strain SLT2, active compounds read low
[15] = S. cerevisiae deletion strains, locus YHR087W, strain rtc3, active compounds read low
[16] = S. cerevisiae deletion strains, locus YJR043C, strain POL32, active compounds read low
[17] = S. cerevisiae deletion strains, locus YLR039C, strain RIC1, active compounds read low
[18] = S. cerevisiae deletion strains, locus YLR058C, strain SHM2 (second series), active compounds read low
[19] = S. cerevisiae deletion strains, locus YLR085C, strain ARP6, active compounds read low
[20] = S. cerevisiae deletion strains, locus YLR262C, strain YPT6, active compounds read low
[21] = S. cerevisiae deletion strains, locus YML094W, strain GIM5, active compounds read low
[22] = S. cerevisiae deletion strains, locus YMR219W, strain ESC1, active compounds read low
[23] = S. cerevisiae deletion strains, locus YNL153C, strain GIM3, active compounds read low
[24] = S. cerevisiae deletion strains, locus YNL298W, strain CLA4 (second series), active compounds read low
[25] = S. cerevisiae deletion strains, locus YNR030W, strain Alg12, active compounds read low
[26] = S. cerevisiae deletion strains, locus YPL055C, strain LGE1, active compounds read low
[27] = S. cerevisiae deletion strains, locus YPR135W, strain CTF4, active compounds read low

Measured: normalized growth

CC1(C)CCC=[N+]1[O-]
inactive: [1] 1 | S. cerevisiae deletion strains, locus YAL040C, strain CLN3, active compounds read low 1.04 | S. cerevisiae deletion strains, locus YCL061C, strain MRC1 (second series), active compounds read low 1.01 | [2] 1 | S. cerevisiae deletion strains, locus YDR363W, strain ESC2, active compounds read low 1.02 | S. cerevisiae deletion strains, locus YER002W, strain NOP16, active compounds read low 0.98 | [3] 1.05 | [4] 1.03 | [5] 1 | [6] 1.01 | S. cerevisiae deletion strains, locus YNL175C, strain NOP13, active compounds read low 0.993 | S. cerevisiae deletion strains, locus YNL197C, strain WHI3, active compounds read low 1.01 | S. cerevisiae deletion strains, locus YNL224C, strain SQS1, active compounds read low 1 | [7] 1.01 | S. cerevisiae deletion strains, locus YOR083W, strain WHI5 (second series), active compounds read low 1.03 | [8] 1

CCOC(=O)CSc1nc2cc(C(F)(F)F)cnc2n1C
inactive: [1] 0.984 | [9] 0.98 | [10] 1.01 | [11] 0.975 | [2] 0.99 | [12] 0.993 | [13] 0.983 | [3] 1.01 | [14] 0.909 | [15] 0.96 | [16] 0.988 | [4] 0.997 | S. cerevisiae deletion strains, locus YKL190W, strain CNB1, active compounds read low 1.01 | [17] 1.05 | [18] 0.985 | [19] 1.04 | [20] 1.03 | [21] 0.952 | [22] 0.989 | [5] 0.99 | [6] 1.19 | [23] 1 | [24] 0.961 | [7] 0.982 | [25] 0.988 | S. cerevisiae deletion strains, locus YOL006C, strain TOP1, active compounds read low 0.942 | [26] 0.981 | [8] 1.07 | [27] 0.912

COC(OC)c1cc(=O)[nH]c(=S)[nH]1
inactive: [1] 1.01 | [9] 1.02 | [10] 1 | [11] 1.02 | [2] 0.918 | [12] 1.04 | [13] 1.03 | [14] 1.06 | [15] 1.01 | S. cerevisiae deletion strains, locus YJL187C, strain SWE1, active compounds read low 1.02 | [16] 1.01 | [4] 1.01 | [17] 1.07 | [18] 1.01 | [19] 1.11 | [20] 1.03 | [21] 1.02 | [22] 1.01 | [5] 1.03 | [6] 1.12 | [23] 1.01 | [24] 1.08 | [7] 1.01 | [25] 1.02 | [26] 0.935 | [8] 0.913 | [27] 1.03 | S. cerevisiae strains, strain wild type, active compounds read low 1.01
